# Measurements from PubChem BioAssay AID743373 (National Center for Advancing Translational Sciences (NCATS), 2014).
# Values joined by “and” are separate entries in the source; they are usually repeats but may differ in a detail not shown here. Identical values can stand only once. Results filed as inconclusive are left out. Active and inactive are the calls of the source. Calls come from the whole dose curve; as a rule, active = well fitted inhibition curve with a large enough effect; inconclusive = small, poorly fitted or top-dose-only effect; inactive = flat fitted curve, though single readings scatter.
# Target: Galactokinase (Homo sapiens) (UniProt P51570)
# Assay: qHTS for Inhibitors of Human Galactokinase (GALK): Confirmation Assay for SAR round 4
# Conditions: recombinant GALK, ADP-Glo luminescence, 1 h; series mostly up to 57.5 µM; activity, negative = inhibition: at the top concentration
# Description: Inherited deficiency of galactose-1-phosphate uridyltransferase (GALT) can result in a potentially lethal disorder called Classic Galactosemia (OMIM 230400). Several lines of evidence indicate that an elevated level of galactose-1-phosphate (gal-1-p), the product of galactokinase (GALK), is a major, if not sole, pathogenic mechanism in patients with classic galactosemia. Therefore, finding inhibitors of GALK is a potential novel therapy for this inherent metabolic disease and is the long term goal of this project. Active compounds observed in the qHTS GALK assay (AID: 1868) were cherry picked and re-screened for validation. GALK (provided by Kent Lai) was assayed using ATP and D-(+)-Galactose (Sigma-Aldrich cat# G0750) as substrates. Promega ADP-Glo technology was used to detect the ADP product formed after the kinase reaction. Kinase reactions with and without GALK were used as negative and positive controls together with Protein Tyrosine Phosphatase CD45 inhibitor (EMD Bioscience cat# 540215) which is shown to inhibit GALK activity. Decrease in activity corresponds to inhibition of the enzyme, the desired outcome for this assay. NIH Molecular Libraries Probe Production Network [MLPCN] NIH Chemical Genomics Center [NCGC] Grant: R03 MH085689-01 PI Name: Kent Lai, University of Utah
# Two uL/well of ATP-buffer solution (35 uM ATP, 20mM HEPES pH8.0, 5 mM MgCl2, 60 mM NaCl, 1 mM DTT, 0.01% BSA final concentration) was dispensed into 1536-well, assay plates (Greiner, solid white medium-binding plates) with Aurora Discovery BioRAPTR Flying Reagent Dispenser (FRD; Beckton-Dickenson). Compound and control solution (23 nL) was transferred to the assay plate using the Kalypsys 1536-pin tool apparatus. Half uL/well GALK-galactose solution (5 nM GALK, 100 uM galactose, 20 mM HEPES pH8.0, 5 mM MgCl2, 60 mM NaCl, 1 mM DTT, 0.01% BSA final concentration) was then added using the FRD yielding a total kinase reaction volume of 2.5 uL/ well. After 1 hour of room temperature incubation, 2.5 uL ADP-Glo reagent A was added and incubated for 15 min. Five micorliter of ADP-Glo reagent B was then added per well and incubated for additional 15 min at room temperature. Luminescence was detected with the ViewLux plate reader (Perkin Elmer, Waltham, MA) using a 1 sec exposure time and 2x binning.
# Sequence of Galactokinase (Homo sapiens) (P51570 whole entry, looked up): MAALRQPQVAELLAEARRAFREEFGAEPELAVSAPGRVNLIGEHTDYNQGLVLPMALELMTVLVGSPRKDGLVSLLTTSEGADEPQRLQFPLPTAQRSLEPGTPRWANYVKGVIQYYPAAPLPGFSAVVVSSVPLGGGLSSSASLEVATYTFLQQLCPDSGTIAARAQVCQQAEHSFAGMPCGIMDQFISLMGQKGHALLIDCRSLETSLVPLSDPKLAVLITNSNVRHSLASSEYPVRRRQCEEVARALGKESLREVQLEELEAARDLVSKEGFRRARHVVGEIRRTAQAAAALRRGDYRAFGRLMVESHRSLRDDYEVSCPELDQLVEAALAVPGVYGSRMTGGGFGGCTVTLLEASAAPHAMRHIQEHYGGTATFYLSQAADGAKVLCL
Compound,Potency,"activity, negative = inhibition"
CC1=C(C(=O)Nc2nncs2)C(c2[nH]ncc2Cl)N=C(Nc2nc3ccccc3o2)N1 (stereo not given),7.69 µM (active),
CC1=C(C(=O)Nc2ccon2)C2(CCCC2)N=C(Nc2nc3ccccc3o2)N1,7.69 µM (active),
O=C1CCCC2=C1C(c1[nH]ncc1Cl)N=C(Nc1nc3ccccc3o1)N2 (stereo not given),5.44 µM (active) and 6.85 µM (active),
O=C1CCCC2=C1C(c1[nH]ncc1Br)N=C(Nc1nc3ccccc3o1)N2 (stereo not given),15.3 µM (active),
CC1=C(C(=O)Nc2nc3ccccc3s2)C2(CCCC2)N=C(Nc2nc3ccccc3o2)N1,,-18.2% (inactive)
CC1=C(C(=O)Nc2ccc(Cl)cc2)C(c2ccccc2Br)N=C(Nc2nc3ccccc3o2)N1 (stereo not given),,-26.9% (inactive)
CC1=C(C(=O)Nc2ccon2)C(c2ccccc2Br)N=C(Nc2nc3ccccc3o2)N1 (stereo not given),7.69 µM (active),
CC1=C(C(=O)Nc2noc3ccccc23)C2(CCCC2)N=C(Nc2nc3ccccc3o2)N1,,-1.57% (inactive)
CC1=C(C(=O)Nc2noc3ccccc23)C(c2nn(C)cc2Cl)N=C(Nc2nc3ccccc3o2)N1 (stereo not given),,-1.71% (inactive)
O=C1C2=C(CN1Cc1ccccc1)NC(Nc1nc3ccccc3o1)=NC2c1ccccc1Cl (stereo not given),,-0.242% (inactive)
O=C1CCCC2=C1C(c1ccncc1Cl)N=C(Nc1nc3ccccc3o1)N2 (stereo not given),10.9 µM (active),
CC1=C(C(=O)NC2CCCC2)C(c2[nH]ncc2Cl)N=C(Nc2nc3ccccc3o2)N1 (stereo not given),,-11.9% (inactive)
CC1=C(C(=O)Nc2nc3ccccc3s2)C(c2nn(C)cc2Cl)N=C(Nc2nc3ccccc3o2)N1 (stereo not given),,-5.67% (inactive)
O=C1CCCC2=C1C(c1ccccc1I)N=C(Nc1nc3ccccc3o1)N2 (stereo not given),3.06 µM (active),
CC1=C(C(=O)Nc2nc3ccccc3s2)C(c2[nH]ncc2Cl)N=C(Nc2nc3ccccc3o2)N1 (stereo not given),,-7.24% (inactive)
O=C1CCCC2=C1C(c1ccccc1Br)N=C(Nc1nc3ccccc3o1)N2 (stereo not given),4.32 µM (active),
O=C1C2=C(CN1c1ccccc1)NC(Nc1nc3ccccc3o1)=NC2c1ccccc1Cl (stereo not given),,-7.05% (inactive)
O=C1CCCC2=C1C(c1ccccc1Cl)N=C(Nc1nc3ccccc3o1)N2 (stereo not given),13.7 µM (active),
CC(C)CN1CC2=C(C1=O)C(c1ccccc1Cl)N=C(Nc1nc3ccccc3o1)N2 (stereo not given),,-14.9% (inactive)
CNC(=O)C1=C(C)NC(Nc2nc3ccccc3o2)=NC12CCCC2,,-10.4% (inactive)
